{
  "source": "PubChem BioAssay AID743330",
  "about": "(NMMLSC, 2014)",
  "tested_on": "Cdc42",
  "assay": "GTPase panel EC50 shift with labeled GTP level, profiling panel, mechanism study, biochemical, four GTPases, bead flow cytometry (AID 743330)",
  "conditions": "bead-based flow cytometry, fluorescent GTP binding to GTPases",
  "note": "Calls of active or inactive are those of the source. No rule for the calls is given here.",
  "data": [
    {"compound": "CC1(C)Cc2c(sc(NC(=S)NC(=O)c3ccc(F)cc3)c2C(=O)O)CO1", "values": [
      {"measurement": "EC50", "result": "76 nM (active)"}
    ]},
    {"compound": "CCC1(C)Cc2c(sc(NC(=S)NC(=O)c3ccccc3)c2C(=O)O)CO1", "note": "(configuration not stated)", "values": [
      {"measurement": "outcome", "result": "inactive"}
    ]}
  ]
}
